# This is one part of a sample in which the strongest signals are shown more often than they occur.
# B1: PX15642A-pgi-501-20-501 (Parabacteroides gingivalis) (protein)
# chain: CELDRDPEGKDFQQPYTSFVQTKQNRDGLYALLRNTENPRMHFYQELQSDMYCTTITDGNSLAPFVNWDLGILNDHGRADEDEVSGIAGYYFVYNRLNQQANAFVNNTEAALQNQVYKNSTEIANAKSFLAEGKVLQALAIWRLMDRFSFHESVTEVNSGAKDLGVILLKEYNPGYIGPRATKAQCYDYILSRLSEAIEVLPENRESVLYVSRDYAYALRARIYLALGEYGKAAADAKMVVDKYPLIGAADASEFENIYRSDANNPEIIFRGFASATLGSFTATTLNGAAPAGKDIKYNPSAVPFQWVVDLYENEDFRKSVYIAKVVKKDKGYLVNKFLEDKAYRDVQDKPNLKVGARYFSVAEVYLILVESALQTGDTPTAEKYLKALSKARGAEVSVVNMEALQAERTRELIGEGSRLRDMVRWSIPNNHDAFETQPGLEGFANTTPLKAQAPVGFYAYTWEFPQRDRQTNPQLIKNWPI
# Assays:
# Assay in all cases: glycan array binding signal (z-score within array); higher = stronger binding
# Conditions in all cases: glycan notation: IUPAC condensed, linker removed
# Fuc(a1-2)Gal(b1-3)GlcNAc = molecular target: Fuc(a1-2)Gal(b1-3)GlcNAc
# Method in brief: (§1)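 The binding signal is a Z-score computed within each array and averaged over linkers. Arrays of the same protein sequence at different concentrations or buffers were also averaged together. Data originate from 3228 arrays in the Consortium for Functional Glycomics database, kept only where the protein sequence was available.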
# [1] = molecular target: Fuc(a1-2)Gal(b1-3)GlcNAc(b1-2)Man(a1-3)[Fuc(a1-2)Gal(b1-3)GlcNAc(b1-2)Man(a1-6)]Man(b1-4)GlcNAc(b1-4)[Fuc(a1-6)]GlcNAc
# Method in brief: as §1
# [2] = molecular target: Fuc(a1-2)Gal(b1-3)GlcNAc(b1-3)GalNAc
# Method in brief: as §1
# [3] = molecular target: Fuc(a1-2)Gal(b1-3)GlcNAc(b1-3)[Neu5Ac(a2-6)Gal(b1-4)GlcNAc(b1-6)]Gal(b1-4)Glc
# Method in brief: as §1
# [4] = molecular target: Fuc(a1-2)Gal(b1-4)GlcNAc(b1-6)GalNAc
# Method in brief: as §1
# [5] = molecular target: Fuc(a1-2)[Gal(a1-3)]Gal(b1-4)GlcNAc(b1-2)Man
# Method in brief: as §1
# [6] = molecular target: Fuc(a1-2)[Gal(a1-3)]Gal(b1-4)GlcNAc(b1-2)Man(a1-3)[Fuc(a1-2)[Gal(a1-3)]Gal(b1-4)GlcNAc(b1-2)Man(a1-6)]Man(b1-4)GlcNAc(b1-4)GlcNAc
# Method in brief: as §1
# [7] = molecular target: Fuc(a1-2)[Gal(a1-3)]Gal(b1-4)GlcNAc(b1-3)GalNAc
# Method in brief: as §1
# [8] = molecular target: Fuc(a1-2)[Gal(a1-3)]Gal(b1-4)GlcNAc(b1-3)[Fuc(a1-2)[Gal(a1-3)]Gal(b1-4)GlcNAc(b1-6)]GalNAc
# Method in brief: as §1
# [9] = molecular target: Fuc(a1-2)[GalNAc(a1-3)]Gal(b1-4)GlcNAc(b1-2)Man
# Method in brief: as §1
# [10] = molecular target: Fuc(a1-3)[Gal(b1-4)]GlcNAc(b1-3)GalNAc
# Method in brief: as §1
# Fuc(a1-4)GlcNAc = molecular target: Fuc(a1-4)GlcNAc
# Method in brief: as §1
# [11] = molecular target: Gal(a1-3)Gal(b1-4)GlcNAc(b1-2)Man(a1-3)[Gal(a1-3)Gal(b1-4)GlcNAc(b1-2)Man(a1-6)]Man(b1-4)GlcNAc(b1-4)GlcNAc
# Method in brief: as §1
# [12] = molecular target: Gal(a1-3)[Gal(a1-4)]Gal(b1-4)GlcNAc
# Method in brief: as §1
# [13] = molecular target: Gal(a1-4)Gal(b1-4)GlcNAc(b1-2)Man(a1-3)[Gal(a1-4)Gal(b1-4)GlcNAc(b1-2)Man(a1-6)]Man(b1-4)GlcNAc(b1-4)GlcNAc
# Method in brief: as §1
# Gal(b1-3)Gal = molecular target: Gal(b1-3)Gal
# Method in brief: as §1
# [14] = molecular target: Gal(b1-3)GalNAc(a1-3)[Fuc(a1-2)]Gal(b1-4)Glc
# Method in brief: as §1
# [15] = molecular target: Gal(b1-3)GlcNAc(b1-6)GalNAc
# Method in brief: as §1
# Gal(b1-3)GlcNAc6S = molecular target: Gal(b1-3)GlcNAc6S
# Method in brief: as §1
# [16] = molecular target: Gal(b1-3)[Fuc(a1-4)]GlcNAc
# Method in brief: as §1
# Gal(b1-4)Gal = molecular target: Gal(b1-4)Gal
# Method in brief: as §1
# [17] = molecular target: Gal(b1-4)GlcNAc(b1-2)Man(a1-3)[GlcNAc(b1-2)Man(a1-6)]Man(b1-4)GlcNAc(b1-4)GlcNAc
# Method in brief: as §1
# [18] = molecular target: Gal(b1-4)GlcNAc(b1-2)Man(a1-6)[Man(a1-3)]Man(b1-4)GlcNAc(b1-4)GlcNAc
# Method in brief: as §1
# [19] = molecular target: Gal(b1-4)GlcNAc(b1-2)[Gal(b1-4)GlcNAc(b1-4)]Man(a1-3)[Gal(b1-4)GlcNAc(b1-2)[Gal(b1-4)GlcNAc(b1-6)]Man(a1-6)]Man(b1-4)GlcNAc(b1-4)GlcNAc
# Method in brief: as §1
# [20] = molecular target: Gal(b1-4)GlcNAc(b1-2)[Gal(b1-4)GlcNAc(b1-6)]Man(a1-6)[Gal(b1-4)GlcNAc(b1-2)Man(a1-3)]Man(b1-4)GlcNAc(b1-4)[Fuc(a1-6)]GlcNAc
# Method in brief: as §1
# [21] = molecular target: Gal(b1-4)GlcNAc(b1-3)Gal(b1-4)GlcNAc(b1-2)Man(a1-3)[Gal(b1-4)GlcNAc(b1-3)Gal(b1-4)GlcNAc(b1-2)Man(a1-6)]Man(b1-4)GlcNAc(b1-4)GlcNAc
# Method in brief: as §1
# [22] = molecular target: Gal(b1-4)GlcNAc(b1-3)Gal(b1-4)GlcNAc(b1-2)[Gal(b1-4)GlcNAc(b1-3)Gal(b1-4)GlcNAc(b1-6)]Man(a1-6)[Gal(b1-4)GlcNAc(b1-3)Gal(b1-4)GlcNAc(b1-2)Man(a1-3)]Man(b1-4)GlcNAc(b1-4)GlcNAc
# Method in brief: as §1
# [23] = molecular target: Gal(b1-4)GlcNAc(b1-3)Gal(b1-4)GlcNAc(b1-6)[Gal(b1-3)]GalNAc
# Method in brief: as §1
binder,measurement,setting,value
B1,glycan array binding signal (z-score),Fuc(a1-2)Gal(b1-3)GlcNAc,-0.306
same,glycan array binding signal (z-score),[1],0.224
same,glycan array binding signal (z-score),[2],-0.094
same,glycan array binding signal (z-score),[3],-0.121
same,glycan array binding signal (z-score),[4],2.85
same,glycan array binding signal (z-score),[5],-0.144
same,glycan array binding signal (z-score),[6],0.849
same,glycan array binding signal (z-score),[7],1.21
same,glycan array binding signal (z-score),[8],0.225
same,glycan array binding signal (z-score),[9],-0.848
same,glycan array binding signal (z-score),[10],-0.744
same,glycan array binding signal (z-score),Fuc(a1-4)GlcNAc,2.72
same,glycan array binding signal (z-score),[11],-0.319
same,glycan array binding signal (z-score),[12],6.32
same,glycan array binding signal (z-score),[13],0.38
same,glycan array binding signal (z-score),Gal(b1-3)Gal,0.322
same,glycan array binding signal (z-score),[14],1.53
same,glycan array binding signal (z-score),[15],-0.003
same,glycan array binding signal (z-score),Gal(b1-3)GlcNAc6S,0.706
same,glycan array binding signal (z-score),[16],-0.298
same,glycan array binding signal (z-score),Gal(b1-4)Gal,0.332
same,glycan array binding signal (z-score),[17],0.359
same,glycan array binding signal (z-score),[18],-0.027
same,glycan array binding signal (z-score),[19],0.733
same,glycan array binding signal (z-score),[20],0.317
same,glycan array binding signal (z-score),[21],2.09
same,glycan array binding signal (z-score),[22],2.23
same,glycan array binding signal (z-score),[23],2.71

# — the supplement of paper PMC8728848
